Source: PubChem BioAssay (National Center for Advancing Translational Sciences (NCATS))
Pf growth 48h = Primary qHTS for delayed death inhibitors of the malarial parasite plastid, 48 hour incubation | 310,000 tested, 5.9% active | P. falciparum luciferase growth in erythrocytes, 48 h | Potency, µM (doses to about 28.7 µM), for the others: at the highest dose activity change, negative = inhibition, most hits filed as inhibitors | AID 504832, 2011; further: potency means the concentration at half of the fitted maximal effect; on the % scale 0 is the no-effect control and ±100 the full control effect
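A one-generation exposure of luciferase-tagged malaria parasites in RPMI 1640/Albumax erythrocyte culture, 37 C and 5% CO2. Inhibition is inferred from decreased luminescence after adding detection reagent.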
NS1 function inh = qHTS Assay for Inhibitors of Influenza NS1 Protein Function; 270,000 tested, 0.4% active; Potency, µM (doses to about 46.1 µM), inactives show top-dose activity, positive = more growth; calls by dose curve; further: potency means the concentration at half of the fitted maximal effect; actives are rising curves; nearly all actives have a fitted effect of over 50% in size
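Read-out: OD600 growth recovery of NS1-expressing budding yeast. Cells grown overnight at 30C in -URA glucose medium, washed, resuspended and diluted 1:100 in 2% galactose assay medium, pH 6.0. Same strain lacking NS1 served as positive control.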
Pf growth 96h = Primary qHTS for delayed death inhibitors of the malarial parasite plastid, 96 hour incubation | 320,000 tested, 6.9% active | Potency, µM (top dose mostly 28.7 µM), inactives show at the top dose activity change, negative = inhibition, hits mostly inhibitors | P. falciparum luciferase reporter growth, 96 h; further: potency means the concentration at half of the fitted maximal effect; on the % scale 0 is the no-effect control and ±100 the full control effect
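Readout is luminescence from an integrated firefly luciferase in P. falciparum. Red cells, 2% hematocrit and 0.05% parasitemia final, were cultured with compound through two parasite generations (96 hours) at 37 C, 5% CO2.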
Sm TGR block = qHTS Assay for the Inhibitors of Schistosoma Mansoni Peroxiredoxins; Schistosoma mansoni thioredoxin glutathione reductase (TGR), Q962Y6; purified TGR, DTNB reduction, TNB absorbance 405 nm; Potency, µM (doses to about 114 µM), for inactives: at the highest dose activity change, negative = inhibition, most hits filed as inhibitors; 360,000 tested, 3% active; AID 485364, 2010; further: potency means the concentration at half of the fitted maximal effect; on the % scale 0 is the no-effect control and ±100 the full control effect; nearly all actives have a fitted effect of over 60% in size
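TGR 20 nM + NADPH 100 uM (dispensed conc.), cpd preinc 15 min RT; start with NADPH (500 uM addition) then DTNB (15 mM addition). Kinetic TNB absorbance, 405 nm filter. Four-parameter Hill fit across titration.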
Shiga toxin inh = A qHTS for Small Molecule Inhibitors of Shiga Toxin; inhibition, % at 38.7 µM; Vero cells, Shiga toxin protein synthesis inhibition reporter; AID 2315, 2010; 290,000 tested, 9.2% active; in the data active means inhibition mostly above about 28%, no sharp cut-off; inactive means mostly below about 43%; further: 0% is about no effect
Cycloheximide cs = Cycloheximide Counterscreen for Small Molecule Inhibitors of Shiga Toxin; AID 2314, 2010; 300,000 tested, 12% active; cell reporter, cycloheximide protein synthesis inhibition counterscreen; max response, %; in the data active means max response mostly above about 13%, no sharp cut-off; inactive means mostly below about 14%; further: read at 38.3 µM for the half of the compounds with a filed dose; 0% is about no effect
An asterisk follows results filed as active; i = inactive; ? = inconclusive; . = no result given; [ ] = another dose, or the depositor's remark. A selection: hits, their analogues and other compounds. The true share with any hit is near 21%. Unless noted, the call rests on the fitted dose curve; in most records, active means well fitted curve in the direction sought with a large enough effect; inconclusive means small, poorly fitted or top-dose-only effect, or another doubt; inactive means no such curve, though single readings can be large; an effect the other way counts as inactive or inconclusive.

SMILES | Pf growth 48h | NS1 function inh | Pf growth 96h | Sm TGR block | Shiga toxin inh | Cycloheximide cs
COc1ccc(S(=O)(=O)NCc2cccnc2)cc1C(=O)Nc1ccccc1 | -14% | -11% | 10µM* | 0% | -7 | -2
CCn1c(/C=C/c2ccccc2F)nc2ccccc2c1=O | 4% | -17% | ? | -8% | 12 | 18*
Cc1nc(C)c(-c2ccc(SCC(=O)Nc3ccc(Br)cc3)nn2)s1 | . | . | . | -10% | . | .
CCCS(=O)(=O)N1CCCC(C(=O)Oc2ccc(OC)cc2)C1 (stereo not drawn) | 0% | ? | ? | 10% | 1 | -1
NC(=O)C1CCCN(C(=O)CCc2nnc(C3(c4ccc(Cl)cc4)CCC3)o2)C1 (stereo not drawn) | ? | 0% | ? | 3% | 11 | 2
O=C(Nc1cc(C(F)(F)F)ccc1Cl)C1CCN(c2nnc(-n3cccc3)s2)CC1 | 8.3µM* | -1% | 11% | 0% | 3 | -3
CC(=O)c1c(C)[nH]c(C(=O)Nc2ccccn2)c1C | 174% | 3% | 249% | 0% | 52* | 44*
O=C(c1ccc2c(c1)CCCC2)N1CCN(c2nc3c(F)cccc3s2)CC1 | . | . | . | 5% | . | .
Cc1onc(-c2ccccc2)c1C(=O)Nc1cccc(OC(C)C)c1 | -6% | -17% | 13µM* | -1% | 2 | -2
S=C(c1ccc(-c2ccc(Br)cc2)o1)N1CCOCC1 | 181% | -10% | 275% | -6% | 92* | 51*
COc1ccc2c(c1)Cc1cc(N=[N+]([O-])c3ccc4c(c3)Cc3cc(OC)ccc3-4)ccc1-2 | . | 1% | . | . | . | .
COc1ccc(N2CCN(C(=O)c3ccccc3)CC2)c([N+](=O)[O-])c1 | 36% | 0% | ? | 1% | -8 | -1
O=C(COC(=O)c1ccc(S(=O)(=O)N2CCCC2)cc1)NCc1ccco1 | 29% | -3% | 39% | 40µM* | 1 | 3
CSc1nc2nc(C(F)(F)F)cc(-c3ccccc3)n2n1 | . | -2% | 2.9µM* | -1% | -5 | -1
Cc1ccc(NC(=O)CSCC(=O)N=c2sccn2C)cc1 | 0% | . | 9% | 6% | . | .
CC(=O)c1[nH]c(C)c(C(=O)NCCc2ccc(C)cc2)c1C | . | . | . | 7% | . | .
CC(=O)Nc1cccc(/C(C)=N/NC(=O)c2cc(-c3ccncc3)nc3ccccc23)c1 | ? | -4% | ? | 0% | -10 | -2
Cc1ccc(NC2CCCN(C(=O)C3CCCCC3)C2)cc1C (stereo not drawn) | ? | -43% | -1% | 2% | -7 | 5
CCc1sc(C(=O)Nc2nc(C)cs2)cc1C | -84% | -38% | -97% | -3% | 76* | 26*
Cc1ccc2nc(-c3ccc(O)cc3)oc2c1 | 249% | -4% | ? | 19% | 14 | 19*
O=C(N/N=C/c1c(O)n(CCc2ccc(F)cc2)c(=O)[nH]c1=O)c1ccccc1 | 81% | 9% | ? | ? | 53* | 14*
OC(COc1ccc2c(c1)CCC2)CN1CCN(c2ccccc2F)CC1 (stereo not drawn) | ? | ? | . | -1% | -5 | 5
COc1ccc(N2CCN(C(=O)CCNC(=O)c3ccc(C(C)(C)C)cc3)CC2)cc1 | 10µM* | 2% | ? | 2% | -7 | -5
COC(=O)c1ccc(COc2ccc(-c3nnn(CC(=O)NC(C)(C)C)n3)cc2)cc1 | ? | 15% | 7.4µM* | 4% | -5 | 0
Cc1ccc(-c2nnc3c4ccccc4c(C)nn23)cc1NC(=O)c1ccccc1 | . | . | . | -15% | . | .
SMILES | Pf growth 48h | NS1 function inh | Pf growth 96h | Sm TGR block | Shiga toxin inh | Cycloheximide cs
CC/C(=C(/CC)c1ccc(O)cc1)c1ccc(O)cc1 | ? | 3% | ? | 16% | -5 | 1
CC1CCCN(Cc2nc3c(c(=O)n(C)c(=O)n3C)n2Cc2ccc(Cl)cc2Cl)C1 (stereo not drawn) | . | . | . | -6% | . | .
COc1ccc(-c2c(-c3ccccc3OC)oc3ccccc23)cc1F | 2.9µM* | . | 2.6µM* | 1% | . | .
CC/C(=N\NC(=O)c1ccccc1)c1c(O)n(C2CCCCC2)c(=O)[nH]c1=O | 15% | -19% | -8% | -32% | 51* | 34*
O=C(c1cccc(Br)c1)N1CCCc2ccccc21 | 20% | 3% | ? | -6% | 1 | -2
CCN1C(=O)/C(=C\c2nc3ccccc3c(=O)n2-c2ccccc2)c2ccccc21 | 10µM* | -12% | -2% | 1% | -11 | -3
CC(O)CNc1nc2sc3c(c2c(=O)n1Cc1ccco1)CCCCC3 (stereo not drawn) | ? | 1% | -4% | -15% | 36* | 25*
COc1ccc(NC(=O)CN2CCN(C(=O)N3CCOCC3)CC2)cc1 | 12% | 4% | 2.3µM* | -3% | -3 | -7
Cc1ccc(-n2c(O)c(/C=N/NC(=O)c3ccncc3)c(=O)[nH]c2=O)cc1C | 15% | -12% | -14% | -29% | 10 | -4
O=C(c1cccc(Cl)c1)N1CCCC(C(=O)N2CCCCCC2)C1 (stereo not drawn) | ? | 1% | 13% | 14% | -4 | 13
CCSC1=N/C(=C\c2ccc3c(c2)OCO3)C(=O)S1 | -10% | 0% | 56% | -20% | -7 | 9
COc1ccccc1CNC(=O)CN(C)S(=O)(=O)c1ccc(Br)s1 | 3% | -8% | 92% | 2% | 57* | 21*
Cc1ccc(Cn2c(C)c3cnn(CC(=O)NC4CCCC4)c(=O)c3c2C)cc1 | 1% | 27% | 9.3µM* | ? | 30* | 10*
C/C(N)=C(/C#N)C(=O)CSc1ccc2c(c1)OCCO2 | 102% | 0% | 389% | 11% | 98* | 48*
CC1Cc2ccccc2N1C(=O)C1CCN(S(=O)(=O)c2cccs2)CC1 (stereo not drawn) | -27% | -10% | 0.93µM* | 1% | -11 | 9
COc1ccc2cc(-c3ccon3)ccc2c1 | -9%[0.00184 µM] | -12% | 125% | 14% | 107* | 32*
Cc1ccc(-c2nc3nc(C)cc(Nc4ccccc4O)n3n2)cc1 | . | . | . | -19% | . | .
COc1ccc(Nc2cnn(-c3nc4ccccc4s3)c(=O)c2Cl)cc1 | 73% | -28% | ? | 1.3µM* | 76* | 48*
OCCCNc1c2c(nc3cc(-c4ccc(Cl)cc4)nn13)CCC2 | ? | 2% | ? | 0% | 40* | 5.9*
Cc1ccc(NC(=O)COC(=O)c2ccc(CN3CCCC3=O)cc2)cc1C | 5% | . | 1% | 0% | . | .
COc1ccc(NC(=O)c2cccnc2C(=O)O)c(OC)c1 | . | -2% | 58% | -16% | 16 | -2
CC(C)CC1Nc2ccc(C(=O)NCCCN3CCOCC3)cc2NC1=O (stereo not drawn) | 0% | -12% | ? | -2% | -4 | -2
